Each structure is given as a SMILES string. About 83,000 compounds went through this panel and 20% of them were active in at least one assay; those are over-represented in the sample as a whole.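 Results are percent growth after 48 hours of single-concentration exposure. 100 means growth as in untreated cells, lower positive values show inhibition; negative values down to -100 show cell death.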 Values without a mark were called inactive. Activity calls are given as the source filed them.

This assay relates to IGROV1 ovarian. Briefly: NCI-60 one-dose screen, 48 h (100 = growth as untreated, 0 = no growth, -100 = all killed). The note with it: 10 µM unless noted. How it is done: Growth inhibition of the IGROV1 human tumor cell line is measured as a screen for anti-cancer activity. Cells are grown in 96 well plates and exposed to the test compound for 48 hours. Compounds are tested at a single concentration, which is 10^-5 M for most compounds. The reported endpoint is percent growth (GI% or GIPRCNT), where numbers from 0 - 100% represent growth inhibition, and numbers from -100% - 0 represent cell death. For example, a value of 40 represents 60% growth inhibition. A value of 0 means no net growth occurred over the course of the experiment. A value of -40 indicates 40% of cells at the beginning of the experiment died by the end of the experiment. A value of -100 means all cells are dead at the end of the experiment.
NCI-60 Human Tumor Cell Lines Screen was performed using the standard one-dose NCI protocol, which is described in more detail at https://dtp.cancer.gov/discovery_development/nci-60/default.htm.
Compounds with GIPRCNT values below 10 were considered active. Activity score was based on GIPRCNT using the following formula: […]
Score is 0 for GIPRCNT values of 100 or above, 50 for GIPRCNT values of 0, and 100 for GIPRCNT values of -100.
Consider `CCCCN(CCCC)CC(CN(CC)CC)OC(=O)Nc1ccccc1` (stereo not given), for which the growth was 57%.

For `Cc1c(O)c(=O)ccn1-c1nc2ccccc2s1`, the growth was 109%.

As to `COc1ccc(/C=C(/C(=O)N2CCCC2)c2cc(OC)c(OC)c(OC)c2)cc1`, the growth is 49.9%.

In the case of `Oc1c(CCl)cc(Cl)cc1Cc1cc(Cl)cc(Cc2cc(Cl)cc(CCl)c2O)c1O`, the growth was 37.8%.

On to `Nc1ccccc1NC(=O)c1ccc(CSc2nc(N3CCOCC3)c3cccn3n2)cc1`, for which the growth is 21.5%.

Consider `O=C(Nc1ccc(S(=O)(=O)NC2CCCCCC2)cc1)C(c1ccccc1)S(=O)(=O)c1ccc(F)cc1` (stereo not given), for which the growth is 9.4% (active).

As for `COc1cc2c(cc1OC)C(Sc1ccc(Cl)cc1)c1c(nc(N)c(C#N)c1N)O2` (stereo not given), the growth is -25.5% (active).

As to `CNc1cccc2c1C(=O)c1cccc(N)c1C2=O`, the growth is 67.5%.

For the compound `COc1ccc(/C=C(/C(=O)N2CCN(Cc3ccccc3)CC2)c2cc(OC)c(OC)c(OC)c2)cc1O`, the growth is 68.4%.

Take `O=C1[C@@H](OS(=O)(=O)CC(F)(F)F)[C@H](c2ccc(F)cn2)N1c1cc2c3ccccc3ccc2c2ccccc12`: the growth was 70%.

With `CNC(=O)c1cc(Oc2ccc3c(c2)sc2nc(-c4ccc(NC(C)=O)cc4)cn23)ccn1`, the growth was 69.2%.

Turning to `O=C(Nc1cccc(-c2cccc(F)c2)c1)C1CCN(Cc2cccc3cccnc23)CC1`, the growth was 62.7%.

As to `CCCCOc1nc2ccc(C)cc2cc1/C=C/C(=O)/C=C/c1ccc2c(c1)OCO2`, the growth was 90.3%.

`COc1ccc2cc(/C=C3\N=C(c4cc(OC)c(OC)c(OC)c4)OC3=O)c(OC)nc2c1`: the growth is 109%.

For the compound `Cc1cc(C)nc(NS(=O)(=O)c2ccc(Nc3ccc4c5c(n(CCCN(C)C)c(=O)c4c3)-c3ccccc3C5=O)cc2)n1`, the growth was 74.2%.

Regarding `COc1cc(F)c(-c2nc3c(C)cccc3n2Cc2c(F)cccc2F)c(F)c1`, the growth is 69.4%.

On to `CCC[S@@](=O)c1ccc2nc(NC(=O)OC)[nH]c2c1`, for which the growth is 91.3%.

Regarding `O=C1c2ccccc2C(=O)c2c1oc1c2c(=O)[nH]c2ccccc21`, the growth is 55.1%.

As to `O=C(Nc1cc(Nc2ncccc2-c2ncnc3nc[nH]c23)ccc1F)c1cc(C(F)(F)F)cc(C(F)(F)F)c1`, the growth was 2.77% (active).

With `O=C(Nc1nc2ccc(C(F)(F)F)cc2s1)c1cc(Cl)ccc1O`, the growth is 30.8%.

On to `COc1ccc(/C=C/C(=O)C(CC2CCC2)C(=O)/C=C/c2ccc(OC)c(OC)c2)cc1OC`, for which the growth was -17.1% (active).

In the case of `CN(C)C(CNc1oc(-c2cccc3ccccc23)nc1C#N)c1ccco1` (stereo not given), the growth was 95.7%.

For the compound `COc1ccc(/C=C/C(=O)/C=C(/C=C/c2ccc(OC)c(OC)c2)OB(F)F)cc1OC`, the growth was 49.6%.

Regarding `CCOCCc1c(O)nc(SC)[nH]c1=O`, the growth is 100%.

In the case of `O=C1C(=O)c2c(nc3ccc(C(F)(F)F)cn23)-c2ccccc21`, the growth was -58.9% (active).

As to `N#CC1(C#N)C2=C(CCCC2)NC(c2c(F)cccc2Cl)C1(C#N)C#N` (stereo not given), the growth is 83.3%.

As for `O=c1[nH]c2ccccc2cc1-c1nc2ccncc2[nH]1`, the growth is 84.2%.

For the compound `CC1(C)Cc2c(Br)c(Br)c(Br)c(OCC(O)CN3CCOCC3)c2O1` (stereo not given), the growth is -83.4% (active).

Consider `O=C1CC(c2ccc(O)c(O)c2)Oc2cc(O)c([C@@H]3O[C@H](CO)[C@@H](O)[C@H](O)[C@H]3O)c(O)c21` (stereo not given in full), for which the growth is 109%.

Regarding `[2H]c1nc(Nc2ncc3cc(C(=O)N(C)C)n(C4CCCC4)c3n2)c([2H])c([2H])c1N1C([2H])([2H])C([2H])([2H])NC([2H])([2H])C1([2H])[2H]`, the growth was 65.8%.

`CCn1cc(C(=O)O)c(=O)c2cc(F)c(N3CCN(CC(=O)Nc4ccc(/C(C)=N/OC)cc4)CC3)cc21`: the growth was 94.6%.

With `Cc1c(Br)cccc1NC(=O)c1sc2nc3c(cc2c1N)CN(Cc1ccccc1)CC3`, the growth is 39.3%.

As for `O=CN1N=C(c2ccc(F)cc2)CC1c1cccc(Nc2ccnc3cc(C(F)(F)F)ccc23)c1` (stereo not given), the growth is 67.9%.

Turning to `CCCS(=O)(=O)Nc1ccc(F)c(C(=O)c2c[nH]c3ncc(-c4ccc(OCCCC5CCCCN5)nc4)cc23)c1F` (stereo not given), the growth is 31.7%.

Consider `Nc1c(C(=O)Nc2ccccn2)sc2nc3c(cc12)CCCCCC3`, for which the growth is 28.9%.

For the compound `C=C1C(=O)O[C@H]2[C@H]1CC/C(COC(=O)CCCCCCC(=O)OC/C1=C/CC[C@@]3(C)O[C@H]3[C@H]3OC(=O)C(=C)[C@@H]3CC1)=C\CC[C@@]1(C)O[C@@H]21`, the growth was 11.2%.

In the case of `c1ccc(-c2cn3ccnc3c(-c3ccc4c(c3)ncn4C3CCCCC3)n2)cc1`, the growth is 106%.

As for `c1ccc2nc(N3CCOCC3)c(N3CCCCC3)nc2c1`, the growth was 107%.

Consider `C=C(C)[C@@H]1CC[C@]2(C(=O)OCCCC[P+](c3ccccc3)(c3ccccc3)c3ccccc3)CC[C@]3(C)[C@H](CC[C@@H]4[C@@]5(C)CC[C@H](OC(=O)C(Cl)Cl)C(C)(C)[C@@H]5CC[C@]43C)[C@@H]12`, for which the growth is -23.3% (active).

As for `COc1cccc(C(=O)OCCn2nc3c4c(cccc42)C(=O)c2ccccc2-3)c1O`, the growth is 44.9%.
